PubChem BioAssay (EPA / NIEHS)
Results filed as inconclusive are left out. The source made the active and inactive calls. How the source made its calls, unless noted: active means hit-call score of the fitted dose curve at least 0.9, where 1 is the maximum; inactive means score below 0.9.

Assays:
[1] = target: Myc proto-oncogene protein (Homo sapiens) (UniProt P01106); experiment: ATG_Myc_CIS: Attagene CIS-FACTORIAL HepG2 Assay for human Myelocytomatosis (Myc) Proto-Oncogene Transcription Factor (AID 2282990); conditions: HepG2, Attagene cis-reporter transcription factor activity; actives raise or lower the signal
Method in brief: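 HepG2, transient MRTU transfection (cis promoters, endogenous TFs); 24 h dosing; TriZol RNA → oligo(dT) RT → PCR → 6-FAM primer extension → HpaI cut → CE. Bidirectional fit vs DMSO.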

[2] = ATG_NF_kB_CIS: Attagene CIS-FACTORIAL HepG2 Assay for human Nuclear Factor Kappa B (NF-kB) (AID 2282991); conditions: HepG2 Attagene cis-factorial NF-kB reporter mRNA; actives raise or lower the signal
Method in brief: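 Transient MRTU transfection of human HepG2 liver cells → 24 h chemical exposure → total RNA, oligo(dT) RT → PCR, 6-FAM primer extension, HpaI digest 2 h 37 C → CE fragment analysis. Bidirectional fitting, DMSO negative control.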

[3] = ATG_NRF2_ARE_CIS: Attagene CIS-FACTORIAL HepG2 Assay for human Nuclear Factor Erythroid 2 Related Factor 2 (NFR2) response to Antioxidant Response Elements (ARE) (AID 2282992); conditions: HepG2 Attagene ARE/NRF2 reporter, transcription factor activity; actives raise or lower the signal;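 on AC50: reporter mRNA level measured by RT-PCR and capillary electrophoresis fluorescence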
Method in brief: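 HepG2 cells transiently transfected with multiplexed cis-regulated reporter transcription units measure endogenous transcription factor activity. Reporter mRNA at 24 h is quantified by RT-PCR, fluorescent labelling and capillary electrophoresis, with bidirectional fitting relative to DMSO.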

[4] = ATG_Oct_MLP_CIS: Attagene CIS-FACTORIAL HepG2 Assay for human Octamer-Binding Transcription Factor (Oct) (AID 2282993); conditions: HepG2 Attagene cis-factorial Oct reporter, mRNA; actives raise or lower the signal
Method in brief: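 After 24 h compound exposure, transfected HepG2 cells were lysed for total RNA; reporter-specific cDNA was PCR-amplified, fluorescently labelled and sized by capillary electrophoresis. Bidirectional curve fitting used DMSO as baseline.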

[5] = target: Cellular tumor antigen p53 (Homo sapiens) (UniProt P04637); experiment: ATG_p53_CIS: Attagene CIS-FACTORIAL HepG2 Assay for human p53 Transcription Factor (AID 2282994); conditions: HepG2 p53 cis-element reporter, Attagene mRNA; actives raise or lower the signal
Method in brief: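 HepG2 cells transiently transfected with multiplexed cis-regulated reporter transcription units read endogenous TF activity. After 24 h compound exposure, reporter mRNA was quantified by RT-PCR, fluorescent labelling, HpaI digestion and capillary electrophoresis; bidirectional fits versus DMSO baseline.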

[6] = target: human Retinoic Acid Receptor beta (RARb), RARB (gene 5915) (UniProt P10826); experiment: ATG_RARb_TRANS: Attagene TRANS-FACTORIAL HepG2 Assay for human Retinoic Acid Receptor beta (AID 2283004; active means hit-call score of the fitted dose curve at least 0.9, where 1 is the maximum)
Method in brief: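 Fluorescent capillary-electrophoresis detection of GAL4-UAS reporter mRNA defines the endpoint, with induction over DMSO-treated wells scored as activity. Transiently transfected human hepatoma HepG2 cells expressing exogenous NR–Gal4 proteins are exposed to test chemicals for 24 h.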

[7] = target: Retinoic acid receptor alpha (Homo sapiens) (UniProt P10276); experiment: ATG_RARa_TRANS: Attagene TRANS-FACTORIAL HepG2 Assay for human Retinoic Acid Receptor alpha (RARa) (AID 2283005; active means hit-call score of the fitted dose curve at least 0.9, where 1 is the maximum;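 on AC50: potency for increased reporter signal meaning RARa activation over DMSO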)
Method in brief: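 Reporter transcripts, measured by RT-PCR with fluorescent labeling and capillary electrophoresis after 24 h dosing, reflect activity of an exogenous human RARa–GAL4 fusion in transiently transfected HepG2. Fitted for increase relative to DMSO.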

[8] = target: Peroxisome proliferator-activated receptor gamma (Homo sapiens) (UniProt P37231); experiment: ATG_PPARg_TRANS: Attagene TRANS-FACTORIAL HepG2 Assay for human Peroxisome Proliferator-activated Receptor-gamma (PPARg) (AID 2283007; active means hit-call score of the fitted dose curve at least 0.9, where 1 is the maximum)
Method in brief: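 Transient transfection of HepG2 with GAL4-UAS-driven reporter units; chemical dosing 24 h; total RNA → oligo(dT) RT → PCR with reporter primers → 6-FAM primer extension → HpaI digest 2 h 37 C → capillary electrophoresis. Positive direction vs DMSO.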

[9] = target: Nuclear receptor subfamily 1 group I member 2 (Homo sapiens) (UniProt O75469); experiment: ATG_PXR_TRANS: Attagene TRANS-FACTORIAL HepG2 Assay for human Pregnane X Receptor (PXR) (AID 2283008; active means hit-call score of the fitted dose curve at least 0.9, where 1 is the maximum)
Method in brief: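 HepG2 cells transiently transfected with multiple reporter units, here a PXR-GAL4 chimera driving a GAL4-UAS reporter; 24 h compound exposure. Reporter mRNA measured by RT-PCR, FAM labelling and capillary electrophoresis; gain of signal fitted against DMSO baseline.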

[10] = target: human Peroxisome Proliferator-activated Receptor delta (PPARd), PPARD (gene 5467) (UniProt Q03181); experiment: ATG_PPARd_TRANS: Attagene TRANS-FACTORIAL HepG2 Assay for human Peroxisome Proliferator-activated Receptor delta (PPARd) (AID 2283002; active means hit-call score of the fitted dose curve at least 0.9, where 1 is the maximum)
Method in brief: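 Transient HepG2 transfection (multiple GAL4-UAS RTUs, chimeric receptor-Gal4); 24 h dosing; total RNA → oligo(dT) RT → PCR → 6-FAM primer extension → HpaI cut → CE. Positive direction vs DMSO.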

[11] = target: human RAR-related Orphan Receptor beta (RORb), RORB (gene 6096) (UniProt Q92753); experiment: ATG_RORb_TRANS: Attagene TRANS-FACTORIAL HepG2 Assay for human RAR-related Orphan Receptor beta (RORb) (AID 2283010; active means hit-call score of the fitted dose curve at least 0.9, where 1 is the maximum)
Method in brief: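 HepG2 cells transiently transfected with GAL4-UAS reporter units expressing chimeric NR-Gal4 protein; reporter mRNA measured 24 h after dosing by RT-PCR, 6-FAM labelling and capillary electrophoresis. Gain-of-signal fitted relative to DMSO baseline.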

[12] = target: human RAR-related Orphan Receptor gamma (RORg), RORC (gene 6097) (UniProt P51449); experiment: ATG_RORg_TRANS: Attagene TRANS-FACTORIAL HepG2 Assay for human RAR-related Orphan Receptor gamma (RORg) (AID 2283011; active means hit-call score of the fitted dose curve at least 0.9, where 1 is the maximum)
Method in brief: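 Chimeric RORg-Gal4 transactivation in transfected HepG2; 24 h exposure; RT-PCR/capillary electrophoresis readout of reporter mRNA, DMSO baseline.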

[13] = target: human Retinoic Acid Receptor gamma (RARg), RARG (gene 5916) (UniProt P13631); experiment: ATG_RARg_TRANS: Attagene TRANS-FACTORIAL HepG2 Assay for human Retinoic Acid Receptor gamma (RARg) (AID 2283009; active means hit-call score of the fitted dose curve at least 0.9, where 1 is the maximum)
Method in brief: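 HepG2 transiently transfected with GAL4-UAS reporter units and chimeric NR-Gal4 constructs; 24 h compound exposure. Reporter mRNA quantified by RT-PCR, FAM labeling, HpaI digestion and capillary electrophoresis; gain-of-signal versus DMSO.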

[14] = target: human Peroxisome Proliferator-activated Receptor alpha (PPARa), PPARA (gene 5465) (UniProt Q07869); experiment: ATG_PPARa_TRANS: Attagene TRANS-FACTORIAL HepG2 Assay for human Peroxisome Proliferator-activated Receptor alpha (PPARa) (AID 2283001; active means hit-call score of the fitted dose curve at least 0.9, where 1 is the maximum)
Method in brief: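 Read-out is fluorescence of reporter cDNA fragments resolved by capillary electrophoresis after RT-PCR. Human HepG2 liver cells carried transfected PPARa-Gal4 chimera and GAL4-UAS reporter units, treated 24 h; activity scored as increase over DMSO.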

Measured: AC50

Cellular tumor antigen p53 (Homo sapiens), sequence (P04637 whole entry, looked up): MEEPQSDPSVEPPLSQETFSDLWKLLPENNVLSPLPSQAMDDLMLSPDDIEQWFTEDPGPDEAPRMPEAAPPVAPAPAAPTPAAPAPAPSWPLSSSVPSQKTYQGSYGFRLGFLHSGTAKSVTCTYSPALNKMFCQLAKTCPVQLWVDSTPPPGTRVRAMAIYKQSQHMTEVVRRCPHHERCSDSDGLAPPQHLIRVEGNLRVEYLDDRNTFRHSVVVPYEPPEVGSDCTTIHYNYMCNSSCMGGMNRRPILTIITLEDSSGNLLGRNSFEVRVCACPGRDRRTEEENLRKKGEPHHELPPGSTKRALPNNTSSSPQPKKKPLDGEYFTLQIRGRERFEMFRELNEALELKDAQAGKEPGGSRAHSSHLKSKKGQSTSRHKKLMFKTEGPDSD
human RAR-related Orphan Receptor gamma (RORg), RORC (gene 6097), sequence (P51449 whole entry, looked up, the tested form may be a part): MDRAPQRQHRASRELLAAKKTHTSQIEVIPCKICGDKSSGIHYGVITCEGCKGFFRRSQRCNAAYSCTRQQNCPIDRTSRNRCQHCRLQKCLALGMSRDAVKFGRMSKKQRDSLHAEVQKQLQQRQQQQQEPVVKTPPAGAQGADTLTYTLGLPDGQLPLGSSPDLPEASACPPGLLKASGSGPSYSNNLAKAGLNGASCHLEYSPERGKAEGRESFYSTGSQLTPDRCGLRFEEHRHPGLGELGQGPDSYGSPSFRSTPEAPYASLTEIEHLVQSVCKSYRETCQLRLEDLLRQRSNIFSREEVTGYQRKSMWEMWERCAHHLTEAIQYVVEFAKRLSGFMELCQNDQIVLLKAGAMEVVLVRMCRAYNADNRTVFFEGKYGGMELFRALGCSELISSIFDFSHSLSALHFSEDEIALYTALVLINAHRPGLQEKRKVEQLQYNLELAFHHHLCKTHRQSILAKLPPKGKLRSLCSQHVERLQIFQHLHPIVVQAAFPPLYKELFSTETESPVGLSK
Myc proto-oncogene protein (Homo sapiens), sequence (P01106 whole entry, looked up): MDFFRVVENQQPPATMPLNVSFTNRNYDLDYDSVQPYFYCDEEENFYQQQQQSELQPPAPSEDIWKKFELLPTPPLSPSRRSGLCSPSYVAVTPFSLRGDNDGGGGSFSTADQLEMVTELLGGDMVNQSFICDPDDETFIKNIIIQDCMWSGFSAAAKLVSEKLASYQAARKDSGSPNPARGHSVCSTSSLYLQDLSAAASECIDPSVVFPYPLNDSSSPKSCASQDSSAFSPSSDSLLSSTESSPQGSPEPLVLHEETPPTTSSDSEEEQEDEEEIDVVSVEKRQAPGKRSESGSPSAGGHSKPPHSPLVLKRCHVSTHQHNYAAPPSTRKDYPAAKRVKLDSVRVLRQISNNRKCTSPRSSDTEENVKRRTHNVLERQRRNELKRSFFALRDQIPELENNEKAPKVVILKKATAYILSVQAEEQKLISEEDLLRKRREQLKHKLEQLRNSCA
Retinoic acid receptor alpha (Homo sapiens), sequence (P10276 whole entry, looked up, the tested form may be a part): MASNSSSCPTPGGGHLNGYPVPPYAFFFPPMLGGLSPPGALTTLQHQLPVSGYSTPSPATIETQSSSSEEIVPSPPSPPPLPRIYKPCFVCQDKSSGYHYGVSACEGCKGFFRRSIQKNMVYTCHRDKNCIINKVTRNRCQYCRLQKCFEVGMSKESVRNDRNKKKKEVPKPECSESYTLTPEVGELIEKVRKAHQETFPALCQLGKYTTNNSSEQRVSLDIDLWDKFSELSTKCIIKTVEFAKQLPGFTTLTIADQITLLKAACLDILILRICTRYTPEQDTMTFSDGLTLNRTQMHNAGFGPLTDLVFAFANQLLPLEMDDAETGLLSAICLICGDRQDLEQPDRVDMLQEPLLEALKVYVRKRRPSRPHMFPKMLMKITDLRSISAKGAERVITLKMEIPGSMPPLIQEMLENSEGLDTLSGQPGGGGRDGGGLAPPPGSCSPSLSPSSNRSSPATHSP
Nuclear receptor subfamily 1 group I member 2 (Homo sapiens), sequence (O75469 whole entry, looked up, the tested form may be a part): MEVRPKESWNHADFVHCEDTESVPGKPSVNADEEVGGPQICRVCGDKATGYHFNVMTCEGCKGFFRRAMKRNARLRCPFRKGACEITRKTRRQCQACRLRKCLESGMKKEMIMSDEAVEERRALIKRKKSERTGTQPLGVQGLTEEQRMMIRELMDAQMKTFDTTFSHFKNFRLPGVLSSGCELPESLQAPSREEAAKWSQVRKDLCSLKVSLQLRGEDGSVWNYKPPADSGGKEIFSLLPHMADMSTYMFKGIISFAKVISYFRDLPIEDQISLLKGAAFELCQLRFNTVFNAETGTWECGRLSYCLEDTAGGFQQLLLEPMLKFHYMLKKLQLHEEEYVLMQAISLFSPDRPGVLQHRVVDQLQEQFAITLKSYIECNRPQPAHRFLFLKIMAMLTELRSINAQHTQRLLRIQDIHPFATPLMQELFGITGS
Peroxisome proliferator-activated receptor gamma (Homo sapiens), sequence (P37231 whole entry, looked up, the tested form may be a part): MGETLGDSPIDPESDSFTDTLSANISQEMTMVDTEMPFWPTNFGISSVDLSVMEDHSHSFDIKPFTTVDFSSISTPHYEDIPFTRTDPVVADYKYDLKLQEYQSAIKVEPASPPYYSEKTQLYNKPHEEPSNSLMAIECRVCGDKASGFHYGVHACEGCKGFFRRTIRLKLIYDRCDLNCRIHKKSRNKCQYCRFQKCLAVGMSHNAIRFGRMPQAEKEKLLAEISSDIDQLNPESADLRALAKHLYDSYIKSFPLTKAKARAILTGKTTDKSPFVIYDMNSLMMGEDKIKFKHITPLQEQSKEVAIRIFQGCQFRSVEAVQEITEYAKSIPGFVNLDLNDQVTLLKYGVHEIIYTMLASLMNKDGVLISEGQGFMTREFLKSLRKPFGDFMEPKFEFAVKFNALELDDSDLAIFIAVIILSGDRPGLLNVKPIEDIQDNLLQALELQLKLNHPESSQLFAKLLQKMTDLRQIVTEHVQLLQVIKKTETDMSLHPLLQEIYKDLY
human RAR-related Orphan Receptor beta (RORb), RORB (gene 6096), sequence (Q92753 whole entry, looked up, the tested form may be a part): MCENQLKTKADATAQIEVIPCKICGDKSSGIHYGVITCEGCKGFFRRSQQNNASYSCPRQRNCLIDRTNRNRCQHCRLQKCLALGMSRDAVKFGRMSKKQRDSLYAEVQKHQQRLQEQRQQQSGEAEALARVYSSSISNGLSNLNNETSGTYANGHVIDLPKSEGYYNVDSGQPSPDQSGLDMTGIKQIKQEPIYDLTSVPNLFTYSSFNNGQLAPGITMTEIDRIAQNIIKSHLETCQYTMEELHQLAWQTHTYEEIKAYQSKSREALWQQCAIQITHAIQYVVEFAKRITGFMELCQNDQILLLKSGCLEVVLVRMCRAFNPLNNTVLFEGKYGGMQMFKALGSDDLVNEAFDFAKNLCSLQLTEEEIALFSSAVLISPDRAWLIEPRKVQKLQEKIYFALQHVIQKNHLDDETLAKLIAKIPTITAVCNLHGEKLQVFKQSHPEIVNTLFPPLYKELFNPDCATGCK
human Peroxisome Proliferator-activated Receptor delta (PPARd), PPARD (gene 5467), sequence (Q03181 whole entry, looked up, the tested form may be a part): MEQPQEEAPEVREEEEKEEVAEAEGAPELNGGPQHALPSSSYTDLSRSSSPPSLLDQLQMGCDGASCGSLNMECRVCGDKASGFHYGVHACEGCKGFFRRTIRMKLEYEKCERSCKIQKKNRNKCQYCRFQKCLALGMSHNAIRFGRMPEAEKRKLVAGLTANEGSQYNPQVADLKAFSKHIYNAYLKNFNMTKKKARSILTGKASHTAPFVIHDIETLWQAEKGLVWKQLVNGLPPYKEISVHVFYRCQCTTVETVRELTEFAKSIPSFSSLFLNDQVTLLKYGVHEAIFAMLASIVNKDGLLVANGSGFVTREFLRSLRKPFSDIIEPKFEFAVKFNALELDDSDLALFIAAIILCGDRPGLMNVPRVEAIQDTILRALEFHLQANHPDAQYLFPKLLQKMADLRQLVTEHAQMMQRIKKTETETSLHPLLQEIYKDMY
human Retinoic Acid Receptor beta (RARb), RARB (gene 5915), sequence (P10826 whole entry, looked up, the tested form may be a part): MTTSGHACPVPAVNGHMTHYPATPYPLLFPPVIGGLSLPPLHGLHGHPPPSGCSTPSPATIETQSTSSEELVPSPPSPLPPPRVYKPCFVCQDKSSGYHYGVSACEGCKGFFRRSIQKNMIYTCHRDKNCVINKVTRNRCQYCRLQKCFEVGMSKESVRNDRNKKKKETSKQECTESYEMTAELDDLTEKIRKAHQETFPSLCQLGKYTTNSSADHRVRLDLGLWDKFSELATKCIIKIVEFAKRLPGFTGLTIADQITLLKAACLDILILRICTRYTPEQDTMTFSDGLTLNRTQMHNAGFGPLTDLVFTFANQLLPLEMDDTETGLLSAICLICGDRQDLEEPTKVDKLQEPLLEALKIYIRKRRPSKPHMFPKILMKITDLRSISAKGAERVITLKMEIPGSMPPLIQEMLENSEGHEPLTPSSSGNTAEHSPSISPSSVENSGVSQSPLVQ
human Retinoic Acid Receptor gamma (RARg), RARG (gene 5916), sequence (P13631 whole entry, looked up, the tested form may be a part): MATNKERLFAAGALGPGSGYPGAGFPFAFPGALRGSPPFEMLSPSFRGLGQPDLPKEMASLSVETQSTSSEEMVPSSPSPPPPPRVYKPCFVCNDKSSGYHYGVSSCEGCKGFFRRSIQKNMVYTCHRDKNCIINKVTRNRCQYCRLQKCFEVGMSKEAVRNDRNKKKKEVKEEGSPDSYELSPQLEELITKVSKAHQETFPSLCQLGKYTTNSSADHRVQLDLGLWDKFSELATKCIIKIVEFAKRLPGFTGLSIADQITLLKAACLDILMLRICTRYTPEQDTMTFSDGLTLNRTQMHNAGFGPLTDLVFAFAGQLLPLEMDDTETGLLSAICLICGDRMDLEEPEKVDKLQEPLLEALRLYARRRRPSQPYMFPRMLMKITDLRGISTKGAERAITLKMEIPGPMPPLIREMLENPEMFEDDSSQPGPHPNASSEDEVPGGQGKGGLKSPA

CC(C)[C@@H](Nc1ccc(C(F)(F)F)cc1Cl)C(=O)OC(C#N)c1cccc(Oc2ccccc2)c1 (stereo partly drawn)
inactive: [1] | [2] | [4] | [5] | [6] | [7]
active: [3] 17.1 µM | [8] 5.11 µM | [9] 0.51 µM

CCCCN(CCCCO)N=O
inactive: [1] | [2] | [3] | [4] | [5] | [10] | [8] | [9] | [11]

CC(c1ccccc1)(c1ccc(O)cc1)c1ccc(O)cc1
inactive: [1] | [10] | [6] | [7] | [8]
active: [2] 14.6 µM | [3] 11.1 µM | [4] 11.1 µM | [5] 16.2 µM | [9] 2.54 µM

CN(C)c1ccc(N=O)cc1
active: [2] 6.42 µM | [3] 1.39 µM | [5] 44.6 µM
inactive: [1] | [4] | [10] | [6] | [7] | [8] | [9] | [11] | [12]

CC(C)CP(=S)(S)CC(C)C
active: [9] 59.1 µM
inactive: [1] | [2] | [3] | [4] | [5] | [6] | [7] | [8] | [13] | [11]

Brc1ccc(Oc2c(Br)cc(Br)cc2Br)c(Br)c1
inactive: [1] | [2] | [3] | [4] | [5] | [14] | [9] | [11] | [12]

CC(C)(c1ccc(O)c(-c2ccccc2)c1)c1ccc(O)c(-c2ccccc2)c1
inactive: [1] | [2] | [4] | [5] | [10] | [6] | [7]
active: [3] 4.64 µM | [8] 1.61 µM | [9] 1.45 µM

ClCc1ccccc1CCl
inactive: [6] | [9] | [12]
active: [1] 33.4 µM | [2] 25.1 µM | [3] 8.19 µM | [4] 21.2 µM | [5] 50.7 µM | [8] 2.49 µM

CCOP(=S)(OCC)O/N=C(\C#N)c1ccccc1
active: [3] 27.7 µM | [8] 10.6 µM | [9] 1.54 µM
inactive: [1] | [2] | [4] | [5] | [10]

O=C1c2ccccc2C(=O)C1C(=O)C(c1ccccc1)c1ccc(Cl)cc1 (stereo not drawn)
inactive: [5] | [10] | [6] | [13] | [11]
active: [1] 27.1 µM | [2] 26.3 µM | [3] 3.96 µM | [4] 6.7 µM | [7] 26.1 µM | [8] 3.11 µM | [9] 2.45 µM

O=C(NC(=O)c1c(F)cccc1F)Nc1cc(Cl)c(OC(F)(F)C(F)C(F)(F)F)cc1Cl (stereo not drawn)
inactive: [1] | [2] | [4] | [5] | [14] | [8] | [9] | [11]
active: [3] 73 µM
